Source: PubChem BioAssay
3CLpro inhibitor: SARS-CoV 3CLpro protease inhibition | actives 0.14% (n = 290,000) | P0C6X7 | inhibition, % at 6 µM | recombinant SARS-CoV 3CLpro, quenched FRET peptide cleavage; in the data active = inhibition above about 12%
CCHF vOTU inh: CCHFV vOTU protease inhibition | Pep-AMC fluorescence | inhibition, % at 11.5 µM | actives 0.55% (n = 370,000) | AID 651958; in the data active = inhibition above about 30%; note: 0% = vehicle wells with enzyme and 100% = no enzyme wells
Mtb hypoxia inh: reduces hypoxia-regulated biosensor signal in M. tuberculosis; M. tuberculosis hypoxia-regulated fluorescent reporter, fluorescence; fluorescence inhibition, % (concentration not given with the values); actives 0.1% (n = 300,000); AID 1159583; in the data active = fluorescence inhibition mostly above about 23%, no sharp cut-off; inactive = mostly below about 17%
PriA SSB inh: K. pneumoniae PriA-SSBct interaction inhibition | AlphaScreen SSBct-PriA binding, biotinylated peptide | inhibition, % at 33 µM | actives 0.6% (n = 430,000) | AID 1272365; in the data active = inhibition mostly above about 37%, no sharp cut-off; inactive = mostly below about 20%;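 note: plate controls were negative control peptide for no effect and reference peptide for full effect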
DUSP3 inh: inhibitors of human VHR1 phosphatase (DUSP3) | recombinant VHR phosphatase, pNPP absorbance | inhibition, % at 13.3 µM | actives 0.52% (n = 290,000) | P51452; in the data active = inhibition above about 50%
Target sequence (P51452 whole entry, looked up): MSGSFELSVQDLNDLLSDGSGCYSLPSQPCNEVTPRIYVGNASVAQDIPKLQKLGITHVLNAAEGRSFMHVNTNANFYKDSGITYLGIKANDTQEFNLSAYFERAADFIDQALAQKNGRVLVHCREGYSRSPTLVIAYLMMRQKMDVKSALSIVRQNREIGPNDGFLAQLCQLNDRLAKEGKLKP
Starred values were filed as active, the others as inactive; i = inactive; / = not tested or not shown; + = active, no number. Only some compounds are listed: those with a hit (about 1.3% of all), similar ones and a draw of the others.

SMILES | 3CLpro inhibitor | CCHF vOTU inh | Mtb hypoxia inh | PriA SSB inh | DUSP3 inh
N#CC(c1cccc(Cl)c1)c1ccc2c(C(F)(F)F)cc(C(F)(F)F)nc2n1 (stereo not given) | 0.7 | -2.6 | / | 50.6* | 0.1
O=C(Cc1cc(-c2ccco2)on1)NCc1cccnc1 | / | / | / | -8.0 | /
COc1ccc(OC)c(-c2cc(C3CCN(c4ncccc4[N+](=O)[O-])CC3)[nH]n2)c1 | 6.9 | 11.3 | / | 65.0* | -3.7
COC(=O)c1ccc(/C=N\N2CCN(c3ccccc3)CC2)cc1 | 0.8 | 0.6 | / | / | 51.3*
COC(=O)C(=NNc1ccc(Cl)cc1)Sc1nnc(-c2ccc(OC)cc2)n1C | / | / | 7.3 | 116.4* | /
C[C@](O)(CNS(=O)(=O)c1cc2c3c(c1)CCN3C(=O)CC2)C1CC1 | / | / | / | -7.0 | /
Cc1ccc(N/N=C/c2ccncc2)cc1 | -3.5 | -6.6 | / | / | 57.3*
Cc1ccc(C)n1CC(=O)Nc1nc(-c2ccccn2)cs1 | / | / | / | 99.8* | /
CCCN1CCCc2cc(CCNC(=O)c3ccccc3OCC)ccc21 | / | / | / | 74.0* | /
Cc1cc(=O)[nH]c(-n2nc(C)cc2NC(=O)C(C)C)n1 | / | / | / | 25.0 | /
CC(=NNC(=S)N1CCC1)c1ccccn1 | / | 5.9 | / | 72.0* | /
COc1cnc(-c2ccccn2)nc1Oc1cc(Cl)cc(Cl)c1 | / | / | / | 62.5* | /
C#CCOCCOCCOCCNc1nc(N2CCN(C(=O)C(Cc3cc4ccccc4[nH]3)n3cc(C(N)C(C)CC)nn3)CC2)nc(N2CCN(C(=O)C(Cc3cc4ccccc4[nH]3)n3cc(C(N)C(C)CC)nn3)CC2)n1 (stereo not given) | 5.3 | / | / | 43.3* | -0.5
O=c1cc(O)c2ncccc2[nH]1 | / | / | / | 129.0* | /
COc1cccc(C(O)=C2C(=O)C(=O)N(CCCn3ccnc3)C2c2ccccn2)c1 (stereo not given) | / | / | / | -10.0 | /
O=C(Nc1ccccc1Br)c1n[nH]nc1-c1ccccc1 | / | / | / | -7.0 | /
O=C(NC1CCCCC1)N1CCc2nc3ccccn3c(=O)c2C1 | / | / | / | 1.0 | /
Cc1ccccc1OCCNc1cc(N2CCN(CCO)CC2)ccc1[N+](=O)[O-] | 3.5 | 4.6 | 18.4 | 41.6* | -4.3
Cc1cccc(-n2cnc(C(=O)NNC(=S)Nc3ccc(Cl)cc3)c2)n1 | 0.3 | -2.6 | / | 80.0* | 11.5
O=C(NC(NCc1ccccc1)C(Cl)(Cl)Cl)c1cccnc1 (stereo not given) | -2.1 | -9.8 | 6.4 | -9.6 | 6.0
NC(=O)C1CCN(C(=O)CCc2csc(NS(=O)(=O)c3ccccc3)n2)CC1 | / | / | / | 3.0 | /
N#C/C(N=Nc1ccccc1O)=N\Nc1ccccc1O | / | 23.5 | / | + | /
Nc1ccc(N(c2ccccc2)c2ccc(N)cc2)cc1 | -3.1 | 0.5 | -104.3 | 41.7* | 35.1
Cc1csc(NC(=O)CSc2ccc(-c3ccccn3)nn2)n1 | 1.4 | 7.2 | / | 63.2* | -2.9
COc1ccc(NC(C)=O)cc1NC(=O)CC1CCCCN1S(=O)(=O)c1ccccc1 (stereo not given) | / | / | / | 22.0 | /
SMILES | 3CLpro inhibitor | CCHF vOTU inh | Mtb hypoxia inh | PriA SSB inh | DUSP3 inh
COc1cccc2cc(C(=O)NCCn3ccnc3-c3ncccn3)oc12 | / | / | / | 46.0* | /
CC[N+](C)(CC)CC(O)COCCC12CC3CC(CC(C3)C1)C2 (stereo not given) | / | / | / | -7.0 | /
COCCN1CCCc2ccc(NC(=O)c3cc(C)cc(C)c3)cc21 | / | / | / | 62.0* | /
Oc1ccccc1C(Nc1nccs1)c1ccc2cccnc2c1O (stereo not given) | 4.7 | 19.6 | 12.7 | 66.5* | 5.4
COc1ccc(C(=O)NNC(=S)NC(=O)c2ccc(Cl)cc2)cc1 | / | -11.4 | -3.7 | -4.4 | /
O=C(NCCn1ccnc1-c1ncccn1)c1ccccc1Cl | / | / | / | 78.0* | /
Cc1nn(C)cc1S(=O)(=O)Nc1ccc(Cl)c(Cl)c1 | / | / | / | -4.0 | /
O=C(O)CCCC(=O)Nc1ccc(OCc2nc3ccccc3s2)cc1 | -0.9 | 4.8 | -0.1 | -7.0 | 57.4*
COC(=O)CSc1cccc2cccnc12 | / | / | / | 37.9 | /
Cc1ccc(NC2=C(Cl)C(=O)c3ccccc3C2=O)cc1 | -3.9 | -5.5 | 11.8 | 11.4 | -8.8
Cc1cccc(NS(=O)(=O)c2csc(C(N)=O)c2)c1 | 3.3 | 9.7 | -10.2 | -12.0 | 10.4
O=C(Nc1nc2c(s1)CN(C(=O)Nc1cccs1)CC2)c1ccco1 | / | / | / | 0.0 | /
Fc1ccc(NC(=S)N2CCCc3ccccc32)cc1 | 3.5 | -3.4 | 8.6 | 41.3* | 20.9
Cc1ccc(NC(=O)C(=O)NCC(c2ccsc2)N2CCc3ccccc3C2)cc1F (stereo not given) | / | / | / | 4.0 | /
CC(=O)NCCc1nc2ccccc2n1Cc1ccccc1 | 3.9 | 2.0 | 12.3 | 97.0* | 16.6
O=S(=O)(NC1CCCCC1N1CCC(O)CC1)c1ccccc1 (stereo not given) | 3.3 | 7.5 | -0.5 | 2.6 | 58.1*
O=C(NC1CCSC1=O)c1ccc(Cl)cc1 (stereo not given) | -2.2 | / | 3.6 | -23.9 | 51.6*
Oc1ccc(NCc2ccccc2OCc2ccccc2F)cc1 | -0.3 | 7.2 | / | 47.4 | 0.1
COC(=O)[C@]12C[C@H](CC(=O)NCc3ccccc3)C(=O)N(Cc3ccco3)C1=C[C@H](C(C)(C)C)O[C@@H]2C | / | 16.1 | / | / | /
COc1ccc(-c2nc3scc(CCNC(=O)c4ccccc4OC)n3n2)cc1OC | / | / | / | 0.0 | /
COc1ccc(N=c2cc(-c3ccc(O)cc3)oc3ccccc23)cc1 | -3.2 | 5.6 | 2.4 | 42.5* | -2.7
O=C(Nc1nc(-c2ccco2)cs1)C1(c2cccs2)CCCC1 | / | / | / | -14.0 | /
Cc1cc(C)c(C)c(S(=O)(=O)N2CCC(Cc3ccccc3)CC2)c1C | / | / | / | -17.0 | /
COc1ccc(CCNc2nccn(-c3cccc(Cl)c3C)c2=O)cc1OC | / | / | / | 32.0* | /
CN(C)c1ncc(NS(=O)(=O)c2ccccc2Cl)cn1 | / | / | / | -19.0 | /
SMILES | 3CLpro inhibitor | CCHF vOTU inh | Mtb hypoxia inh | PriA SSB inh | DUSP3 inh
CCn1nc(NC(=O)C(C)C)c2cc3cccc(C)c3nc21 | -0.7 | 6.1 | -0.2 | -9.1 | 56.0*
CC1CCc2nc(NC(=O)C3CCN(S(=O)(=O)c4ccc(F)cc4)CC3)sc2C1 (stereo not given) | / | / | / | 3.0 | /
CCOc1ccc(CNC(=S)N/N=C\c2ccc([N+](=O)[O-])cc2)cc1 | -3.1 | 10.0 | / | / | -9.6
CCOC(=O)C1=C(CNCCc2ccc(Cl)cc2)NC(=O)NC1c1cccc([N+](=O)[O-])c1 (stereo not given) | 7.5 | 15.5 | -6.4 | 10.9 | 6.4
CCCCn1ccnc1C | -4.0 | -6.5 | -3.4 | -12.5 | 58.2*
CCOC(=O)c1c(NC(=O)c2ccccc2F)sc(C)c1-c1ccccc1 | / | / | / | -18.0 | /
Nc1cc(O)c2ncccc2c1 | / | / | / | 140.0* | /
C=CCOc1ccc(/C=C2\C(=N)N3N=C(S(=O)(=O)CC)SC3=NC2=O)cc1OC | 1.0 | -0.7 | 47.6* | 2.3 | 7.6
Oc1ccc(CNc2ccc(F)cc2)c2cccnc12 | -3.2 | 10.0 | 0.7 | 78.4* | 28.0
COC1=C(N)C(=O)c2nc(-c3nc(C(=O)O)c(C)c(-c4ccc(OC)c(OC)c4O)c3N)ccc2C1=O | -0.1 | / | / | -10.8 | 0.9
C=CCNC(=S)NNC(=O)c1ccccn1 | / | / | / | 148.5* | /
Cc1cc(C)c(S(=O)(=O)c2ccc(C(C)(C)C)cc2)c(Cl)n1 | -0.2 | 12.2 | 4.0 | -6.3 | 52.6*
O=C(CSc1ccccc1)N(Cc1cccnc1)c1nc2c(F)cccc2s1 | / | / | / | -17.0 | /
CC(OC(=O)c1ccccc1C(=O)N(C)c1ccccc1)C(=O)Nc1ccc(C(N)=O)cc1 (stereo not given) | / | -1.3 | 5.3 | -2.6 | /
Cc1cc(C)n(CCC(=O)N2CCC(n3c(=O)[nH]c4ccc(F)cc4c3=O)CC2)n1 | / | / | / | -18.0 | /
O=S(=O)(c1ccccc1S(=O)(=O)N1CCCCC1)N1CCCCC1 | -1.5 | / | -7.0 | -9.5 | 21.3
Cc1n[nH]c(=O)nc1NN=Cc1cccs1 | / | / | 6.6 | 59.2* | /
